Assay outcomes as filed in PubChem.
Mac1 fbg enh – CD11b/CD18-fibrinogen binding enhancement | activation, % at 10 µM | actives 0.07% (n = 93,000) | K562 CD11b/CD18 adhesion to fibrinogen, ATPlite luminescence | P05107+P11215;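 active = 10 µM primary screen giving 50% or more activity, confirmed by 40% or more on retest at that dose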
Target sequence (P05107 whole entry, looked up, other chains not shown): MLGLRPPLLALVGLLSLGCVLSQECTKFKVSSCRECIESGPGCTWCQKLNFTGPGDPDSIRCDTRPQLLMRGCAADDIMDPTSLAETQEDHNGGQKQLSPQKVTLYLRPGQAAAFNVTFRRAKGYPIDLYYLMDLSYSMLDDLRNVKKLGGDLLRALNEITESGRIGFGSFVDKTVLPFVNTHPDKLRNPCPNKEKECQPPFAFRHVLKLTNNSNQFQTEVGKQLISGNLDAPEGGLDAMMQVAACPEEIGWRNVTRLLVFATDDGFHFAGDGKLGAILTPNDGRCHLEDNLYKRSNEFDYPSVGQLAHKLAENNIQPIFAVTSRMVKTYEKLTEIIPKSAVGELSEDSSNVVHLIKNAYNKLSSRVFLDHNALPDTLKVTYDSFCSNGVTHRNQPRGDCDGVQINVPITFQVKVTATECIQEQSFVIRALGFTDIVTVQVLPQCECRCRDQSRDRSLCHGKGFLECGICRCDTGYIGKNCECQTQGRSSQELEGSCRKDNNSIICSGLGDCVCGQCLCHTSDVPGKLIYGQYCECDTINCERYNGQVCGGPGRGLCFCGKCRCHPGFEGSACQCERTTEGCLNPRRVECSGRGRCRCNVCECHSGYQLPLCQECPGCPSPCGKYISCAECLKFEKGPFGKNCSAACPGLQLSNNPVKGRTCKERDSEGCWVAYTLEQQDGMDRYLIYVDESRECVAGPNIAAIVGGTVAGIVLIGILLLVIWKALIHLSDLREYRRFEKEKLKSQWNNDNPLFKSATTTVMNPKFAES
Mac1 fbg inh – blocks human CD11b/CD18 adhesion to fibrinogen | P05107+P11215 | K562 CD11b/CD18 adhesion to fibrinogen, ATPlite luminescence; Mn2+ added to activate the integrin | inhibition, % at 10 µM | actives 0.54% (n = 93,000) | AID 1497;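 active = primary inhibition of 50% or more at 10 µM, then 40% or more on retest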
Phagocyt inh – inhibitors of macrophage phagocytosis; actives 0.07% (n = 110,000); J774A.1 macrophage IgG-bead phagocytosis, imaging; inhibition, % at 5 µM;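 active = inhibition above the mean of the plate negative controls plus 5 SD, cut at about 13% in these data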;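 also: phagocytic index as fraction of beads internalized from green versus red external bead signal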
SDO1 yeast rescue – sdo1-depleted yeast growth rescue | S. cerevisiae sdo1-depleted JHY4D growth rescue, OD600 30 h; hits give high values; pdr5 snq2 efflux-pump mutant strain | z-score at 10 µM | actives 0.21% (n = 140,000) | AID 817;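 active = z-score above 3 at both the 24 hr and the 30 hr optical density reads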
Hits are given with their value; 0 = inactive; - = no result shown; [ ] = dose if it differs, or a comment. Only some compounds are listed: those with a hit (about 0.71% of all), similar ones and a draw of the others.

SMILES	Mac1 fbg enh	Mac1 fbg inh	Phagocyt inh	SDO1 yeast rescue
c1ccc2c(c1)ncn2CCCCOc1ccc2c(c1)CCC2	0	82	0	0
CC1(C)Cc2cccc(OCC(=O)N3CCN(S(=O)(=O)c4ccccc4)CC3)c2O1	0	0	0	0
N#Cc1c(C(F)(F)F)cc(-c2ccccc2Cl)[nH]c1=O	0	62	0	0
Nc1cc(-c2ccccc2)nn1S(=O)(=O)c1ccc(F)cc1	0	63.0	0	0
O=c1c(Sc2ccccc2)c(C(F)(F)F)[nH]n1-c1ccccc1	0	55.5	0	0
Cc1c(Cl)cccc1NC(=S)NNc1ncc(C(F)(F)F)cc1Cl	0	89.5	0	0
C=C(C)C1Cc2c(C)nn(-c3nc(C)cc(C)n3)c2C1 (centres undefined)	0	0	0	0
O=C(Nc1nnc(C2CC2)s1)c1ccc(Cl)c(S(=O)(=O)N2CCc3ccccc3C2)c1	0	0	0	0
CCN(CC)S(=O)(=O)c1ccc(O)c(NS(=O)(=O)c2ccccc2F)c1	-	-	0	0
COc1ccc(NC(=O)c2cccc(S(=O)(=O)Nc3ccc(Br)cc3)c2)cn1	0	103	0	0
CCCCn1c(SCC(=O)NCc2ccco2)nc2c(sc3ccccc32)c1=O	0	53.7	0	0
Cc1c(Cl)cccc1-n1c(SCC(=O)N(C)Cc2ccccc2)nnc1-c1ccncc1	0	0	0	0
Cc1ccc(N(C(C)C(=O)N2CCCCC2)S(C)(=O)=O)cc1C (centres undefined)	0	0	0	0
NC(=O)C1(N2CCCCC2)CCN(C(=S)Nc2ccccc2)CC1	-	-	0	0
COc1ccc(-n2c(C)cc(SC)c(C(C)=O)c2=S)cc1	0	0	-	0
COc1ccc(C(=O)c2ccccc2)c2c(O)ccc(C(=O)c3ccccc3)c12	0	51.0	0	0
CC1CCN(C(=O)CN(c2ccc(Cl)c(C(F)(F)F)c2)S(C)(=O)=O)CC1	0	0	154.7	0
Cc1cc(N2CCN(c3nc4ccccc4s3)CC2)n2ncnc2n1	0	74.5	-	0
O=C(NCc1ccco1)c1ccccc1NS(=O)(=O)c1ccc(Cl)s1	0	97.6	0	0
CCCOc1ccc(Cn2cnc3ccccc32)cc1	0	89	0	0
CCOC(=O)c1ccc(N2C(=O)C3C(C2=O)C(C(=O)c2ccc(Cl)cc2)N2CCCC32)cc1 (centres undefined)	0	0	0	0
CC(=O)c1cccc(NC(=O)C2CCCN(S(=O)(=O)c3ccc(F)cc3)C2)c1 (centres undefined)	0	0	-	0
Cc1onc(-c2c(F)cccc2Cl)c1C(=O)Nc1nnc(C2CC2)s1	0	0	0	0
Cc1cc(C(=O)CSc2nc3ccc(Cl)cc3[nH]2)c(C)n1CC1CCCO1 (centres undefined)	0	82.8	0	0
COc1cccc(CNCCc2c[nH]c3ccccc23)c1OCc1ccccc1	0	60	0	0
SMILES	Mac1 fbg enh	Mac1 fbg inh	Phagocyt inh	SDO1 yeast rescue
COc1ccccc1NC(=O)Cc1nn(C)c(=O)c2ccccc12	0	63.8	0	0
Cn1nc(C(C)(C)C)cc1C(=O)NCc1ccc(N2CCCC2=O)cc1	0	84	0	0
CCC(=O)N1COC[C@@H]1Cc1ccccc1	-	-	0	0
CCN(CC)C(=O)CSc1nnc([C@H](CCSC)NC(=O)OC(C)(C)C)o1	0	0	0	0
CCCNCC1C(Oc2ccc(Cl)cc2)C(=O)N1c1ccccc1C (centres undefined)	-	-	0	0
O=C(c1ccccc1)N1CCN(c2ncnc3sc4c(c23)CCC4)CC1	0	50.7	0	0
Cc1ccc(-c2nc(N/N=C/c3ccncc3)c3ccccc3n2)cc1	0	103.4	0	0
Cc1ccc(S(=O)(=O)N2CCOCC2)cc1NC(=O)COc1ncnc2ccccc12	-	-	0	0
Cc1ccc(SCC(=O)Nc2ccc(F)cc2[N+](=O)[O-])cc1C	-	-	0	0
c1ccc(N2CCN(Cc3ccnc4ccccc34)CC2)cc1	0	76.1	0	0
N#Cc1ccc(Cl)cc1NC(=O)COC(=O)[C@H](CCC(N)=O)NC(=O)c1ccc(F)cc1	-	-	0	0
CCCCCCCCNC(=O)c1cnsn1	-	-	0	0
CCOC(=O)c1cn(-c2nc(-c3ccc(Cl)c(Cl)c3)cs2)c2c(F)c(N3CCOCC3)c(F)cc2c1=O	52	0	0	0
O=C1CCCC(=O)C1=C1SCCCS1	-	-	0	0
Fc1ccccc1NC(=S)NNc1ncc(C(F)(F)F)cc1Cl	0	80.7	0	0
CCOc1ccc(-n2c(-c3ccccc3)c[n+]3c2CCCCC3)cc1	0	80.0	0	0
Cn1nc(CC(=O)Nc2ccc3c(c2)OCCO3)c2ccccc2c1=O	0	95.7	0	0
c1ccc(OCCCCn2cnc3ccccc32)cc1	0	63	0	0
CCOCCCn1c(SCC(=O)NCc2ccco2)nc2c(sc3ccccc32)c1=O	0	56.0	0	0
Cc1[nH]nc2c1-c1nc3ccccc3nc1C(C)(C)C2	0	0	0	0
c1cnc(N2CCN(Cc3c[nH]c4ccccc34)CC2)nc1	0	0	0	0
CCOC(=O)c1ccc2c(c1)C1C=CCC1C(C(=O)O)N2 (centres undefined)	116	0	0	0
CCCCn1c(-c2ccccc2)nc2c(=O)n(C)c(=O)[nH]c21	0	0	0	0
O=c1c2ccccc2ncn1-c1ccc2c(c1)OCCO2	0	0	0	0
N#Cc1c(NC(=O)CSc2nnc(-c3ccccc3)o2)sc2c1CCCC2	0	0	0	0
SMILES	Mac1 fbg enh	Mac1 fbg inh	Phagocyt inh	SDO1 yeast rescue
Cc1ccc(NC(=O)CSc2nnc(-c3cccs3)o2)cc1S(=O)(=O)N1CCCCC1	-	-	0	0
COc1ccc(C(=O)Nc2nc3c(s2)CCCC3)cc1S(=O)(=O)N1CCCc2ccccc21	-	-	0	0
O=C(Cc1csc(N2CCOCC2)n1)N/N=C/c1ccc(Cl)cc1Cl	0	55.2	0	0
CC(C)NC(=O)c1noc2cc([N+](=O)[O-])ccc12	-	-	-	0
CCOC(=O)c1cccc(COC(=O)c2cccc(-c3nnc(-c4ccccc4)o3)c2)c1	-	-	0	0
CC1CCc2c(sc3nc(CN4CCOCC4)nc(NS(=O)(=O)c4cccc([N+](=O)[O-])c4)c23)C1 (centres undefined)	0	67.3	0	0
CCOc1ccc(N2Cc3ccccc3C2)cc1	0	0	0	-
O=C(CSc1ccc(Cl)cc1)NC1CCCc2ccccc21 (centres undefined)	-	-	0	0
O=C(Nc1ccc(Br)cc1)c1cccc(S(=O)(=O)Nc2cnc3ccccc3c2)c1	-	-	0	0
COc1ccc2nc(NC(=S)N(C)C)sc2c1	0	60.2	0	0
COc1ccccc1-n1c(CNc2ccc(F)cc2)nnc1SCC(=O)Nc1cc(C)on1	-	-	-	0
O=C(CSc1nc2c(sc3ccccc32)c(=O)n1CCc1ccccc1)NCc1ccco1	0	0	0	0
Cn1nc(-c2ccc(Cl)cc2)c2cc(C(=O)N3CCN(c4ccccn4)CC3)sc21	0	61.8	-	0
Cc1ccc(S(=O)(=O)C(C#N)c2nc3ccccc3nc2N2CC(C)OC(C)C2)cc1C (centres undefined)	0	89.6	0	0
c1ccc(OCCn2cnc3ccccc32)cc1	0	0	0	0
O=C(CSc1nnc(Cc2ccccc2)o1)Nc1ccc2c(c1)OCO2	0	0	0	0
